PubChem BioAssay
The source made the active and inactive calls. Unless noted, the rule behind the calls is not given here.

How the values were obtained:
[1] = resazurin metabolic signal in HepG2 cells – cell-based, resazurin fluorescence, 24 h, PK04 Diversity Set, profiling panel (AID 1172); conditions: HepG2 viability, higher = more signal; note: test concentration not given here
[2] = budding yeast growth changes without added modifier – OD600, strain BY4716, 24 h, basal condition, primary screen (AID 1173); conditions: S. cerevisiae BY4716 growth, OD600, 24 h; higher = more signal, called active from +8 up or from −8 down
[3] = viability profiling in MM1S myeloma cells – cell-based, resazurin fluorescence, basal, 24 h, PK04 Diversity Set, profiling panel (AID 1174); conditions: higher = more signal, called active from +8 up or from −8 down;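 note: MM1S multiple myeloma cell line; test concentration not given here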
[4] = biological target: Dihydroorotate dehydrogenase (quinone), mitochondrial (Plasmodium falciparum (isolate 3D7)) (UniProt Q08210); experiment: inhibition of P. falciparum DHODH – biochemical, C-terminal His tag, absorbance 600 nm, primary screen (AID 1175); conditions: PfDHODH enzyme, DCIP absorbance 600 nm; higher = more signal, called active from +8 up or from −8 down;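 note: recombinant parasite enzyme with a five histidine tag at its C terminus; test concentration not given here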
Dihydroorotate dehydrogenase (quinone), mitochondrial (Plasmodium falciparum (isolate 3D7)), sequence (Q08210 whole entry, looked up): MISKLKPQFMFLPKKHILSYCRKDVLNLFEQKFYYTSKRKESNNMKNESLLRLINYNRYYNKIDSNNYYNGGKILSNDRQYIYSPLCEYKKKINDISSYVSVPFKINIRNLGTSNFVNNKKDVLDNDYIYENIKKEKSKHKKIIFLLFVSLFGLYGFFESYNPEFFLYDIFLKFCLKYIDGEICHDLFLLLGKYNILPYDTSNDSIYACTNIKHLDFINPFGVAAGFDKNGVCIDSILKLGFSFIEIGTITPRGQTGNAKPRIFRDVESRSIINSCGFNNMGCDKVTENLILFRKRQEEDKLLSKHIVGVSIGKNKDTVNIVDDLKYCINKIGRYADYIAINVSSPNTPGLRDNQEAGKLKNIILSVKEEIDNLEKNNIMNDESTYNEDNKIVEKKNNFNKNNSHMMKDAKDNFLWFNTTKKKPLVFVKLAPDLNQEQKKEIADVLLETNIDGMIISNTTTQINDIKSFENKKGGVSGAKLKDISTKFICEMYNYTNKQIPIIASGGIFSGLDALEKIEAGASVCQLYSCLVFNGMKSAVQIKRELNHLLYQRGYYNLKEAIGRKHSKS

[5] = inhibition of PAO1 biofilm formation – strain PAO1, LB-PBS medium, absorbance 600 nm, primary screen (AID 1176); note: test concentration not given here; conditions: P. aeruginosa PAO1 growth/biofilm, A600, 12 h; higher = more signal
[6] = growth modulation of vineyard yeast isolate – strain RM11-1a, OD600, basal, 24 h, primary screen (AID 1177);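 note: cultures grown under basal conditions with no added stressor; test concentration not given here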; conditions: S. cerevisiae RM11-1a growth, OD600, 24 h; higher = more signal, called active from +8 up or from −8 down
[7] = growth of efflux-deficient E. coli DRC39 – strain DRC39, OD650, 24 h, E. coli filamentation inducers, primary screen (AID 1178);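 note: growth measured as culture turbidity by optical density at 650 nm; test concentration not given here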; conditions: E. coli DRC39 acrAB, higher = more signal, called active from +8 up or from −8 down
[8] = growth of efflux-deficient E. coli DRC39 – strain DRC39, OD650, 48 h, E. coli filamentation inducers, primary screen (AID 1179);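 note: screen aims at cell division blockers that make cells filament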; conditions: E. coli DRC39 delta-acrAB growth, higher = more signal, called active from +8 up or from −8 down
[9] = viability profiling in RPMI8226 myeloma cells – cell-based, resazurin fluorescence, basal, 24 h, PK04 Diversity Set, profiling panel (AID 1180); conditions: higher = more signal;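 note: RPMI8826 multiple myeloma cell line at 5000 cells per well; test concentration not given here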
[10] = biological target: E3 ubiquitin-protein ligase XIAP (Homo sapiens) (UniProt P98170); experiment: small molecules binding XIAP protein – biophysical, small-molecule microarray, fluorescence 635 nm, primary screen (AID 1181); conditions: higher = more signal;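 note: score merges 667 nm emission and signal to noise over triplicate slides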
E3 ubiquitin-protein ligase XIAP (Homo sapiens), sequence (P98170 whole entry, looked up): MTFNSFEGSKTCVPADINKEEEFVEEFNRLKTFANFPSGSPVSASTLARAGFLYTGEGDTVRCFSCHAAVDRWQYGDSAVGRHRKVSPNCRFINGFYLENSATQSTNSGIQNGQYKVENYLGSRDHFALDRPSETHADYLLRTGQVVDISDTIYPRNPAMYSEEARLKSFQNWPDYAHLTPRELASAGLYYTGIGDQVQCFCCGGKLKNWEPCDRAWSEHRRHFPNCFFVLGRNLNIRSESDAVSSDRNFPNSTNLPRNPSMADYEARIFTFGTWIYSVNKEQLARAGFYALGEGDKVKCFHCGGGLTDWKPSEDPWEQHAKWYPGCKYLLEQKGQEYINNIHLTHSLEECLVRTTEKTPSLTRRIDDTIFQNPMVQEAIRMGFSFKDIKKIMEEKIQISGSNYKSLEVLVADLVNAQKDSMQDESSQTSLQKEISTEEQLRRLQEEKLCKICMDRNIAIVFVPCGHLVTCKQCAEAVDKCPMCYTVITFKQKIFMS

For `Cc1ccc(S(=O)(=O)OC[C@H]2CN3[C@H](c4ccc(Br)cc4)[C@@H](C)CC[C@H]3C(=O)O2)cc1`, the z-score [1] was 0.794, the z-score [2] was -9.35 (active) and the z-score [3] was 0.648 (inactive). For the same molecule, the composite z-score [4] was -0.303 (inactive), the z-score [5] was 1.29 (inactive) and the z-score [6] was -1.42 (inactive). The z-score [7] was 1.31 (inactive), the z-score [8] was 0.618 (inactive) and the z-score [9] was 0.521. The composite z-score [10] was 0.201.

For `CCOC(=O)[C@H](CC(C)C)NC(=O)CCC1CC(OC(=O)NCc2cccc3ccccc23)CC2(CCCC(COC(=O)NCC3CCCCC3)O2)O1` (stereo not given in full), the z-score [1] was 0.865, the z-score [2] was -0.0452 (inactive) and the z-score [3] was 1.27 (inactive). The composite z-score [4] was -2.33 (inactive), the z-score [5] was -1.45 (inactive) and the z-score [6] was -0.288 (inactive). For the same molecule, the z-score [7] was -0.765 (inactive), the z-score [8] was -0.0838 (inactive) and the z-score [9] was 0.463. It also gave a composite z-score [10] of -0.0333.

With `C=CC[C@@H]1C=C[C@H](ON=C(C)CCN2CCc3nc(-c4ccccc4)c(-c4ccccc4)cc3C2)[C@@H](CO)O1` the z-score [1] was -0.244, the z-score [2] was -1.96 (inactive) and the z-score [3] was -2.02 (inactive). For the same molecule, the composite z-score [4] was -0.126 (inactive), the z-score [5] was 0.0767 (inactive) and the z-score [6] was 0.124 (inactive). For the same molecule, the z-score [7] was 0.921 (inactive), the z-score [8] was 0.392 (inactive) and the z-score [9] was 0.365. For the same molecule, the composite z-score [10] was -0.12.

With `CC[C@@H](c1ccccc1)n1c(=O)n2n(c1=O)[C@H]1[C@H](O)[C@@H]3O[C@@H]3C(=NOC[C@@H](O)COCc3ccco3)[C@H]1CC2` the z-score [1] was -0.466, the z-score [2] was 0.626 (inactive) and the z-score [3] was -0.617 (inactive). For the same molecule, the composite z-score [4] was -0.337 (inactive), the z-score [5] was -0.613 (inactive) and the z-score [6] was -1.11 (inactive). For the same molecule, the z-score [7] was 0.243 (inactive), the z-score [8] was 0.047 (inactive) and the z-score [9] was -0.257. It also gave a composite z-score [10] of -0.117.

For `COC(=O)C1=C(C)N(Cc2ccccc2)[C@]23O[C@](C(=O)OC)(C(=O)N2[C@@H]1c1ccccc1)C(C(=O)OC)=C3C(=O)OC`, the z-score [1] was -0.0934, the z-score [2] was -1.32 (inactive) and the z-score [3] was 1.08 (inactive). The composite z-score [4] was -2.7 (inactive), the z-score [5] was -0.965 (inactive) and the z-score [6] was -0.511 (inactive). The z-score [7] was -0.907 (inactive), the z-score [8] was -1.26 (inactive) and the z-score [9] was 0.345. For the same molecule, the composite z-score [10] was -0.254.

For `Cc1cc2c(nc1C)CCCN2CC(O)CN1CCCc2nc(C)c(C)cc21`, the z-score [1] was 0.269, the z-score [2] was 0.0477 (inactive) and the z-score [3] was -0.644 (inactive). For the same molecule, the composite z-score [4] was 0.0382 (inactive), the z-score [5] was 0.979 (inactive) and the z-score [6] was 0.255 (inactive). For the same molecule, the z-score [7] was -0.494 (inactive), the z-score [8] was -0.242 (inactive) and the z-score [9] was 0.399. It also gave a composite z-score [10] of 1.12.

For `CO[C@H]1COC(=O)CCC[C@@H](C)[C@H](OC)COC(=O)[C@@H]2CCCN2C(=O)CC=C[C@@H]1C`, the z-score [1] was -0.145, the z-score [2] was -0.723 (inactive) and the z-score [3] was 0.435 (inactive). The composite z-score [4] was -0.44 (inactive), the z-score [5] was -1.04 (inactive) and the z-score [6] was -1.04 (inactive). The z-score [7] was -0.367 (inactive), the z-score [8] was -0.459 (inactive) and the z-score [9] was 0.826. It also gave a composite z-score [10] of -0.135.

In the case of `O=C1C=C[C@@H](O)[C@@H]2[C@@H]3C(=O)N(C[C@@H]4CCCO4)C(=O)[C@@H]3CC[C@@H]12`, the z-score [1] is reported as 0.111, the z-score [2] is reported as 0.499 (inactive) and the z-score [3] is reported as 0.561 (inactive). For the same molecule, the composite z-score [4] was -0.0546 (inactive), the z-score [5] was -0.425 (inactive) and the z-score [6] was 0.0539 (inactive). For the same molecule, the z-score [7] was 0.117 (inactive), the z-score [8] was -0.282 (inactive) and the z-score [9] was 0.91. The composite z-score [10] was 0.0032.

With `CC(CCC(=O)OC[C@H]1O[C@H](C#Cc2ccccc2)C=C[C@@H]1Oc1ccc(C)cc1)=NO[C@H](C)c1cn([C@H](CO)Cc2ccccc2)nn1` the z-score [1] was 0.151, the z-score [2] was 0.815 (inactive) and the z-score [3] was -0.0044 (inactive). The composite z-score [4] was 1.1 (inactive), the z-score [5] was 0.463 (inactive) and the z-score [6] was 1.78 (inactive). For the same molecule, the z-score [7] was 0.348 (inactive), the z-score [8] was -0.0348 (inactive) and the z-score [9] was 0.274. It also gave a composite z-score [10] of 0.0191.

With `C[C@@H](ON=C1[C@H]2CCn3c(=O)n(-c4ccccc4)c(=O)n3[C@H]2[C@H](O)[C@@H]2O[C@H]12)c1cn([C@@H]2COC[C@H]2O)nn1` the z-score [1] was -0.311, the z-score [2] was 0.337 (inactive) and the z-score [3] was -0.739 (inactive). For the same molecule, the composite z-score [4] was -0.642 (inactive), the z-score [5] was 0.523 (inactive) and the z-score [6] was -1.01 (inactive). For the same molecule, the z-score [7] was 0.0645 (inactive), the z-score [8] was -0.317 (inactive) and the z-score [9] was -0.715. The composite z-score [10] was -0.189.

With `C#CCCCON=C1C[C@@H](O)[C@@H](O)[C@@H]2[C@@H]3C(=O)N(c4ccc(F)cc4F)C(=O)[C@@H]3CC[C@H]12` the z-score [1] was 0.63, the z-score [2] was -0.98 (inactive) and the z-score [3] was 0.475 (inactive). For the same molecule, the composite z-score [4] was -0.31 (inactive), the z-score [5] was 0.577 (inactive) and the z-score [6] was -1.67 (inactive). For the same molecule, the z-score [7] was 0.335 (inactive), the z-score [8] was 0.537 (inactive) and the z-score [9] was 0.817. It also gave a composite z-score [10] of 0.199.

In the case of `C=CC[C@@H]1C=C[C@H](ON=C2[C@H]3CCn4c(=O)n(-c5ccccc5)c(=O)n4[C@H]3[C@H](O)[C@@H]3O[C@H]23)[C@@H](CO)O1`, the z-score [1] is reported as -0.684, the z-score [2] is reported as 0.695 (inactive) and the z-score [3] is reported as -0.646 (inactive). The composite z-score [4] was 0.329 (inactive), the z-score [5] was 0.675 (inactive) and the z-score [6] was 0.779 (inactive). For the same molecule, the z-score [7] was 0.207 (inactive), the z-score [8] was -0.104 (inactive) and the z-score [9] was -0.331. The composite z-score [10] was -0.0663.

In the case of `CC(C)=CCCC(C)=CCON=C1C[C@@H](O)[C@@H](O)[C@@H]2[C@@H]3C(=O)N(C4CCCCC4)C(=O)[C@@H]3CC[C@@H]12`, the z-score [1] is reported as -0.199, the z-score [2] is reported as -0.81 (inactive) and the z-score [3] is reported as -0.454 (inactive). The composite z-score [4] was -0.42 (inactive), the z-score [5] was 0.565 (inactive) and the z-score [6] was -0.709 (inactive). For the same molecule, the z-score [7] was 0.0915 (inactive), the z-score [8] was -0.742 (inactive) and the z-score [9] was -0.51. The composite z-score [10] was 0.0905.
